Measured values taken from article PMC4336329 (PLoS ONE, 2015).
About 14,000 (4.5%) of roughly 310,000 compounds showed an effect of 50% or more. The effect is printed as a negative number. The sample holds strong results, similar compounds and a random draw of the others, so the mix is not that of the screen.

target: human ether-à-go-go-related gene (hERG) potassium channel (human, UniProt Q12809); test: primary screen, population patch clamp on CHO cells stably expressing hERG; higher = less effect of the substance
Sequence (Q12809 whole entry, looked up): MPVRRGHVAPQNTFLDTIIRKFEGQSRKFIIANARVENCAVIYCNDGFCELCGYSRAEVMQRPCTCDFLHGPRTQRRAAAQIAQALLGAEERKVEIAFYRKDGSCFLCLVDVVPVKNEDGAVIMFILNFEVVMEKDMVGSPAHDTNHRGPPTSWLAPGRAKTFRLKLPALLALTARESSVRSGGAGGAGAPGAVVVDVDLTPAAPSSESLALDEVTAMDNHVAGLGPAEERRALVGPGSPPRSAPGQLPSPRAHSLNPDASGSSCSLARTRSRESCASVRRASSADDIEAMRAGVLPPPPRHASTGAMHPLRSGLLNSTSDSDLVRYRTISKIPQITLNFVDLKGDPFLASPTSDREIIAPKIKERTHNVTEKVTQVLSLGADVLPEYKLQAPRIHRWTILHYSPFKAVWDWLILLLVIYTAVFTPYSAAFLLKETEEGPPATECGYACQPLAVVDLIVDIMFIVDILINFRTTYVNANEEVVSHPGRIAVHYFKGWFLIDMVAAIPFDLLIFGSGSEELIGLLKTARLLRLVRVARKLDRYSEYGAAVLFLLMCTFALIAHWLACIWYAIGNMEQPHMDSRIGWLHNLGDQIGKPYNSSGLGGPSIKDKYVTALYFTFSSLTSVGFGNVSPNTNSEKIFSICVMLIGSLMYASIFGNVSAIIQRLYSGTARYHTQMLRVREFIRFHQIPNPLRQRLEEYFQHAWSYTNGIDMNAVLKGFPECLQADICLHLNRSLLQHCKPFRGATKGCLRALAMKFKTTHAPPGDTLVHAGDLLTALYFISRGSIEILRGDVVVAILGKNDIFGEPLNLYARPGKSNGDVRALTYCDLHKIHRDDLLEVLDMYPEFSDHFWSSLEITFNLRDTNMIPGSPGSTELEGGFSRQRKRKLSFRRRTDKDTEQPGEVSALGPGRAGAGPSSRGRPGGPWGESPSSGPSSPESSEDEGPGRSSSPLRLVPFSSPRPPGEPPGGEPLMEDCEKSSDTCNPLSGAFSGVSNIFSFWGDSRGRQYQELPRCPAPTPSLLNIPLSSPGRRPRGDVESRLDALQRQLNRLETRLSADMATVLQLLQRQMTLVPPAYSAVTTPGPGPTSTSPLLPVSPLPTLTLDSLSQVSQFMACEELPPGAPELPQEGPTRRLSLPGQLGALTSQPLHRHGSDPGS
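Further: peak tail current of the secondary pulse compared with the same well before compound.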

| SMILES | hERG current change (%, negative = inhibition) at 10uM [%] |
| --- | --- |
| CC1CCN(CCCNC(=O)CCc2nnc3n(CCc4ccccc4)c(=O)c4ccccc4n23)CC1 | -76.8 |
| COCn1ccnc1C(O)(c1ccc(OC)cc1)c1ccc(OC)cc1 | 9.69 |
| OCC[C@H]1C[C@H](O)[C@@H](O)[C@@]2(CCCO2)O1 | 20.1 |
| O=C1[C@@H]2C(Cc3ccc(O)cc3)NC3(C(=O)Nc4ccc(F)cc43)[C@@H]2C(=O)N1c1ccc(F)cc1 (stereo partly shown) | 10.1 |
| O=C(Nc1ccccc1N1CCN(C(=O)c2ccc(Cl)cc2)CC1)c1cccc(F)c1 | -78.9 |
| COc1ccc2sc(-c3ccc(SC)cc3)c(C#CC(C)(C)O)c2c1 | 11.6 |
| O=C(C1CCC(Cn2c(=O)[nH]c3ccccc3c2=O)CC1)N1CCN(c2ccccc2)CC1 (stereo not shown) | 6.47 |
| COc1ccc(Cn2c(=O)[nH]c3cc(C(=O)N4CCN(c5ccc(OC)cc5)CC4)ccc3c2=O)cc1 | 10.1 |
| CCOc1ccccc1N1CCN(c2nc(N)c(C#N)c(CC#N)c2C#N)CC1 | -37.2 |
| COc1ccc(N/C=C/C(=O)c2ccc(Cl)cc2)cc1 | -13.7 |
| Cc1cc(C)cc(NC(=O)C(OC(=O)Cn2cnc3c2c(=O)n(C)c(=O)n3C)c2ccccc2)c1 (stereo not shown) | -69.7 |
| Cc1[nH]n2c(=O)cc(C(C)C)nc2c1-c1ccccc1 | -12.1 |
| Cc1cccc(NC(=S)N(C)C2CCCCC2)c1 | 5.51 |
| O=C(NCCCO)C(=O)NCC(c1ccc2c(c1)OCO2)N1CCN(c2ccc(F)cc2)CC1 (stereo not shown) | -41.4 |
| O=C(Nc1ccc(Cl)cc1)C1C2C=CC3(O2)C1C(=O)N(CCN1CCCCC1)C3C(=O)NC1CCCCC1 (stereo not shown) | -44.1 |
| O=C1CCN(Cc2ccc([N+](=O)[O-])cc2)CCN1[C@H](CO)c1ccccc1 | -37.4 |
| CCOC(=O)N1CCN(C(=O)c2cc3c(=O)n4cccc(C)c4nc3s2)CC1 | -9.84 |
| Cc1cc(S(=O)(=O)N2CCC(NC(=O)C34CC5CC(CC(C5)C3)C4)CC2)ccc1-n1cnnn1 | -15.2 |
| Cc1c(NS(=O)(=O)c2ccc(Cl)c(C(=O)OCC(=O)NCc3ccco3)c2)c(=O)n(-c2ccccc2)n1C | -51.9 |
| CC(=O)Nc1ccc(S(=O)(=O)N2CCN(Cc3cccs3)CC2)cc1.O=C(O)C(=O)O | -7.69 |
| COc1ccc(CN(C)C(=S)Nc2ccc(OC(F)F)cc2)cc1 | -58.9 |
| O=C(c1sccc1Br)N1CCN(Cc2ccc3c(c2)OCO3)CC1 | -11 |
| Cc1ccc(-c2nc3ccccn3c2NCc2ccc3c(c2)OCO3)cc1 | -69.3 |
| CCOC(=O)C1CCN(C(=O)Cc2ccc(-c3ccccc3)cc2)CC1 | -57.7 |
| CCc1ccc(-c2cc(C)no2)cc1S(=O)(=O)N1CCC(C)CC1 | -15.8 |
| Nc1cc(N)nc(SCC(=O)NCc2ccco2)n1 | 9.13 |
| COCC(=O)Nc1ccc(F)cc1 | 18.6 |
| CCc1ccccc1NC(=O)Cn1nnc(C(=O)NCc2cccs2)c1N | 13.8 |

| SMILES | hERG current change (%, negative = inhibition) at 10uM [%] |
| --- | --- |
| COc1ccc(CC2(CO)CCN(C(C)COc3ccccc3)CC2)cc1 (stereo not shown) | -82 |
| Cc1cc(NS(=O)(=O)c2ccc(NC(=O)CCc3ccccc3)cc2)no1 | 12.2 |
| FC(F)(F)c1nc2ccccc2nc1N/N=C\c1ccccc1 | 12.3 |
| O=C1CC(=O)C(n2cncn2)C(c2ccc(Cl)cc2Cl)C1 (stereo not shown) | 7.83 |
| O=C1CCC(C(=O)OCC(=O)c2c[nH]c3ccccc23)=NN1 | 1.19 |
| CCOC(=O)N1CCN(C(=O)c2ccc3nc4ccc(Cl)cc4c(=O)n3c2)CC1 | -45.9 |
| COc1ccc(NC(=O)C(=O)NCCN2CCN(C(=O)c3ccco3)CC2)cc1 | -11.1 |
| CCN(CC)CCn1c2c(c(SCC(=O)Nc3nc(C)cs3)nc1=O)CCCC2 | -70.1 |
| CCOc1cc(-c2cc(N)n[nH]2)cc(OCC)c1OCC | 14.6 |
| O=C(CCC(=O)NC1CCN(Cc2ccccc2)CC1)NCc1ccco1 | -1.88 |
| CCN(Cc1ccccc1)C(=O)COC(=O)c1cc(=O)[nH]c2ccccc12 | -4.27 |
| CCOc1ccc(C(=O)Nc2cccc(-c3ccc4nncn4n3)c2)cc1 | 12.5 |
| Cc1ccc(S(=O)(=O)NC2=C(N3CCN(Cc4ccccc4)CC3)C(=O)c3ccccc3C2=O)cc1 | -16.5 |
| Cc1ccc(OCC(=O)O/N=C(\N)c2ccccn2)cc1C | -11.3 |
| COc1cccc(OCc2nnc(SCC(=O)NCc3ccco3)n2C)c1 | -0.586 |
| CC1=NNC(=O)C1C(c1cccc(O)c1)C(C#N)C#N (stereo not shown) | 14.3 |
| O=C1c2ccccc2C(=O)N1Cc1nc2ccccc2c(=O)n1Cc1ccco1 | 21.3 |
| CCN(CC)CCCN(Cc1cc2cc3c(cc2[nH]c1=O)OCO3)C(=S)Nc1ccccc1OC | -10.5 |
| Cc1ccc(CS(=O)Cc2ccc(C(=O)NCc3ccccc3)o2)cc1 (stereo not shown) | 11 |
| CN(C)Cc1nc2ccccc2c(=O)n1CC(=O)Nc1cccc(S(=O)(=O)N2CCOCC2)c1 | -14.4 |
| COc1ccc(CNC(=O)C(C)n2ccc3cc(S(=O)(=O)N4CCCCCC4)ccc32)cc1 (stereo not shown) | 1.82 |
| COc1cccc(C2NC(=O)NC(C)=C2C(=O)Nc2ccc(C)cc2)c1OC (stereo not shown) | -6.16 |
| O=C(NNC(=O)c1ccco1)c1cccc(Br)c1 | 0.684 |
| O=C(Nc1ccc(N2CCOCC2)c(Cl)c1)c1ccc2c(c1)OCCO2 | -0.379 |
| Cc1cc(C(=O)CSc2nn3c(=O)c(C(C)(C)C)nnc3s2)c(C)n1C | 9.61 |
| O=C(CSc1nc2ccccc2c(=O)n1Cc1ccco1)c1ccc(F)cc1 | 9.22 |
| CCS(=O)(=O)n1nc(-c2ccc(OC)cc2)nc1N | 11.6 |
